PMC4336329 (PLoS ONE, 2015)
The campaign covered roughly 310,000 compounds. About 14,000 (4.5%) showed an effect of 50% or more. Effects have a minus sign here. For the sample, strong results were picked, then their nearest neighbours and some compounds at random.

Target: human ether-à-go-go-related gene (hERG) potassium channel (human, UniProt Q12809)
Experiment: primary screen, population patch clamp on CHO cells stably expressing hERG; higher = less effect of the substance
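Also: peak tail current of the secondary pulse compared with the same well before compound.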

Sequence of human ether-à-go-go-related gene (hERG) potassium channel (Q12809 whole entry, looked up): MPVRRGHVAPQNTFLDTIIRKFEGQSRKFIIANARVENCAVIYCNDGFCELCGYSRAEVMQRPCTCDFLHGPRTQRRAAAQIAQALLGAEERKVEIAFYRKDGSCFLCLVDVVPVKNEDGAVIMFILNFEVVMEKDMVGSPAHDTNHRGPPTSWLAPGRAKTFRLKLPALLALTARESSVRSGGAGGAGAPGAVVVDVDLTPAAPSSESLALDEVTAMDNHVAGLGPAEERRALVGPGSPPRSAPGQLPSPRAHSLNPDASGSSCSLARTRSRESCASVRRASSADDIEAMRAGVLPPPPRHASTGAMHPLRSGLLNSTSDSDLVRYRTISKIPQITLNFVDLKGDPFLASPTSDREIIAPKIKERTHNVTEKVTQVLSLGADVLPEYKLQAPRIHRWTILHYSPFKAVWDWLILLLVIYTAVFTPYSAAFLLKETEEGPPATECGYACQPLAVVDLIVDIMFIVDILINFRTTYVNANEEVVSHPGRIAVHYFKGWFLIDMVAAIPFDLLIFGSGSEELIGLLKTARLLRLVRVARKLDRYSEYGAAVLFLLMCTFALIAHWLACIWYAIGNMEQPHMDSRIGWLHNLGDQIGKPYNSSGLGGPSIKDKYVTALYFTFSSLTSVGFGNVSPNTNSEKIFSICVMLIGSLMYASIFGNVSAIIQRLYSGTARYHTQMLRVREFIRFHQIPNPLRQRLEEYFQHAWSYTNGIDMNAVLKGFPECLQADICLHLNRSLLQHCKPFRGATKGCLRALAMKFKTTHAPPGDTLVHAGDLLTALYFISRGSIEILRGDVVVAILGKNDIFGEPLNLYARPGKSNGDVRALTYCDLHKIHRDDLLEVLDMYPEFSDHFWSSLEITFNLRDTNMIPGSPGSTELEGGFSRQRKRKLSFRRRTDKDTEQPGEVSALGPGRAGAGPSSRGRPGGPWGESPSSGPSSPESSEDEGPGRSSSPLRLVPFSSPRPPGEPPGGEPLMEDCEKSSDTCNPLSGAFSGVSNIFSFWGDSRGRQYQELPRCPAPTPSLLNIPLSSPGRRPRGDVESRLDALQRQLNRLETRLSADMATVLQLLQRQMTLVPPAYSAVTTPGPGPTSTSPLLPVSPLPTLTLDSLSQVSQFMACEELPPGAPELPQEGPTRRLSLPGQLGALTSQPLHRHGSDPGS

Row | Structure (SMILES) | hERG current change (%, negative = inhibition) at 10uM [%]
1 | COc1cccc2cc(C(=O)Nc3cc(C)cc(C)c3)/c(=N/NS(=O)(=O)c3ccccc3)oc12 | 19.5
2 | O=C(NNC1=C(C(=O)C(F)(F)F)CCC1)c1ccccc1Cl | 13
3 | CC(=O)N(C)c1ccc(N=Cc2c(O)ccc3ccccc23)cc1 | -20.9
4 | O=C(O)c1ccc(NC(CSCc2ccc(F)cc2)C(=O)O)c([N+](=O)[O-])c1 (centres unmarked) | 2.41
5 | Cc1cc(N)ccc1NC(=O)CN1CCCC1 | 21.2
6 | CC(C)Oc1cccc(C(=O)NC(=S)Nc2ccc3c4c(cccc24)CC3)c1 | 14.9
7 | O=C(NCc1ccco1)C12CN(Cc3ccccc3)CC1C(c1ccc([N+](=O)[O-])cc1)=NO2 (centres unmarked) | -70.8
8 | CCOC(=O)CNC(=S)N(Cc1cccs1)C1CCCC1 | -5.82
9 | CCOC(=O)c1nn(-c2cccc(C)c2)c2nnc(Cc3ccc(C)cc3)c(=O)n12 | -16.1
10 | COC(=O)N[C@H](CC(C)=O)c1cccc(C(F)(F)F)c1 | 19.5
11 | O=c1[nH]c(=O)n(C2OC(CO)C(O)C2O)cc1Br (centres unmarked) | 26.2
12 | COc1ccc(-c2csc(NCCc3nc4cc(Cl)c(N5CCCCC5)cc4n3CCOCCO)n2)cc1 | -10.4
13 | CCCCOc1ccc(CN(CCO)CCO)cc1[N+](=O)[O-].Cl | -22
14 | O=C(c1cc2ncc(CCCl)cn2n1)N1CCCCCC1 | 8.53
15 | CCn1c(=O)c2sccc2n(Cc2ccc(C)cc2)c1=O | 26
16 | CC1Cc2ccccc2N1C(=O)COC(=O)C1(c2ccccc2F)CCCC1 (centres unmarked) | -5.21
17 | COc1ccc([C@@H]2[C@@H]3C(=O)N(C(C)(C)C)C(=O)[C@@H]3[C@]3(Cc4ccccc4)C(=O)N(c4ccc(C)cc4)C(=O)N23)cc1 | 2.04
18 | Cc1ccccc1Cn1c(=N)n(CC(O)c2ccco2)c2ccccc21.Cl (centres unmarked) | -59.8
19 | CSCC(NS(=O)(=O)c1ccc(C)cc1)C(=O)O (centres unmarked) | 8.98
20 | FC(F)(F)c1nc(-c2ccncc2)ncc1-c1nnnn1-c1ccccc1 | -0.18
21 | CCN(Cc1ccccc1)C(=O)CCc1nc(-c2ccc(C)cc2)no1 | -12.1
22 | CCCCC(=O)Nc1cc(Cl)ccc1C(=O)O | 27.6
23 | COCC(=O)N(C)c1nnc(-c2ccc([N+](=O)[O-])cc2)s1 | 6.65

Row | Structure (SMILES) | hERG current change (%, negative = inhibition) at 10uM [%]
24 | CN(C)C(=O)CCC(=O)N(C)CC1CCCN(CCc2ccc(F)cc2)C1 (centres unmarked) | -38.1
25 | C#C[C@]1(O)CC[C@H]2[C@@H]3CCC4=Cc5oncc5C[C@]4(C)[C@H]3CC[C@@]21C | -15.3
26 | COc1cccc(C(=O)N2CCN=C2SCc2cccnc2)c1OC | 4.44
27 | CCN(CC)CCCN=Cc1c(O)n(Cc2ccc(F)cc2)c(=O)[nH]c1=O | -33.7
28 | CN(CC1CCCN(CCc2ccc(Cl)cc2)C1)C(=O)CC(F)(F)F (centres unmarked) | -60.5
29 | CCOC(=O)Cc1c(C)nc2c(-c3ccccc3)c[nH]n2c1=O | 2.48
30 | COc1cc(-c2nc(CCNC(=O)c3ccco3)cs2)cc(OC)c1OC | -24.7
31 | O=C(Cn1c(N2CCN(c3ccccc3)CC2)nc2ccccc21)c1ccccc1 | -16.1
32 | CCOC(=O)N1CCC(N2Cc3cccc(C(=O)N4CCN(c5cccc(Cl)c5)CC4)c3C2=O)CC1 | -63.7
33 | COc1cccc(NC(=O)c2ccc(CN3CCN(c4ccccc4)CC3)cc2)c1 | -48.8
34 | O=C(NCCc1ccc(F)cc1)Nc1ccc([N+](=O)[O-])cc1 | -12
35 | Cc1ccc(C(C)C)c(OCc2nn(CC(=O)c3ccc(OC(F)F)cc3)c3[n+]2CCCCC3)c1.[Br-] | -72.5
36 | CC(C)CCn1c(SCC(N)=O)nc2c1c(=O)n(C)c(=O)n2C | 6.57
37 | CSc1ccc(CNc2ncc(-c3cccc([N+](=O)[O-])c3)n2C)cc1.O=C(O)C(=O)O | -66.4
38 | Cc1ccc2[nH]c(=O)c(CN(CCCN3CCOCC3)C(=O)NC3CCCCC3)cc2c1 | -25.7
39 | Cc1cccc(N2CCN(C(=O)c3c(C)nn(Cc4ccccc4Cl)c3C)CC2)c1C | -0.851
40 | COCCNS(=O)(=O)c1ccc(OCC(=O)N2CCc3ccccc3C2)c(Cl)c1 | -43.5
41 | O=[N+]([O-])c1cc(S(=O)(=O)NCCN2CCOCC2)ccc1Sc1nnnn1-c1ccccc1 | -24.6
42 | Cc1ccc(CN(Cc2cc3cc(C)ccc3[nH]c2=O)C(=O)N2CCOCC2)cc1 | -13.2
43 | Cc1nc(N2CCN(c3ccccn3)CC2)c2c(C)c(C(=O)Nc3ccc(F)c(Cl)c3)sc2n1 | 14.2
44 | COC(=O)CCCC(=O)N1CCC(CCC(=O)NCc2ccc(F)cc2)CC1 | -24
45 | O=C(Nc1cccc(F)c1)N1CCN(C/C=C/c2ccccc2)CC1 | -59
46 | O=C(c1cn[nH]c1)c1cc(F)ccc1O | -2.62

Row | Structure (SMILES) | hERG current change (%, negative = inhibition) at 10uM [%]
47 | NC(=O)CSc1nc2c(sc3ccccc32)c(=O)n1CCCN1CCOCC1 | -52.8
48 | COc1cccc(CN(C)C(=O)c2cc(COc3ccc4ncccc4c3)on2)c1 | -14.8
49 | Cc1ccc(S(=O)(=O)N(Cc2ccccc2)c2ccccc2C(=O)N2CCCCC2)cc1 | -28.6
50 | Cc1cccc2sc(N3CCN(C(=O)C4COc5ccccc5O4)CC3)nc12 (centres unmarked) | -31.3
51 | Cc1ccc(N2C(=O)CC(Nc3ccc(Cl)c(S(=O)(=O)N(C)C)c3)C2=O)c(C)c1 (centres unmarked) | -4.31
52 | CN(C(=O)COC(=O)c1cc(F)c(F)cc1Cl)c1ccccc1 | 0.987
53 | COc1ccc(-n2cc(CNC3CCOCC3)c(-c3cccc(F)c3)n2)cc1 | -48.2
54 | CC1CCCCN1CCNC(=O)C1CCN(S(=O)(=O)c2cccc3nsnc23)CC1 (centres unmarked) | 2.44
55 | COCc1nc(-c2ccc(-c3ccccc3)nc2OC)no1 | -2.5
56 | CC(C)NC(=O)/C(=C\c1cccc([N+](=O)[O-])c1)NC(=O)c1ccccc1 | -18.1
57 | COc1ccc(OC)c(S(=O)(=O)N(C)CC(=O)N2CCN(c3ccccc3F)CC2)c1 | -6.63
58 | O=C(c1ccco1)N1CCN(C(=S)Nc2ccc(F)c(Cl)c2)CC1 | -71.9
59 | COc1ccccc1N1CCN(Cc2nc(-c3ccc(F)cc3)oc2C)CC1 | -65.9
60 | O=C(CN1C(=O)NC2(CCCC2)C1=O)OCc1ccc(Cl)cc1Cl | -20.9
61 | Br.COc1ccc(CNCc2ccc(F)cc2)c(OC)c1 | -79
62 | COc1cccc(NC(=O)CCNS(=O)(=O)c2cccc3nsnc23)c1 | 1.56
63 | FC(F)(F)c1ccc(CNCCc2ccc3c(c2)OCO3)cc1.O=C(O)C(=O)O | -60.3
64 | CN1CCN(C(=O)/C(=C\c2cccc([N+](=O)[O-])c2)NC(=O)c2cccs2)CC1 | -25.4
65 | COc1ccc(Nc2cc(C)nc(N3CCOCC3)n2)cc1 | -12.2
66 | COc1ccc(CC(=O)N2CCN=C2SCc2ccc([N+](=O)[O-])cc2)cc1 | -52.2
67 | O=C(O)C(=O)O.O=C(c1ccccc1)N1CCN(C2CCCCC2)CC1 | -31.9
68 | COC(=O)c1nn(-c2ccc(OC)cc2)c(=O)cc1O | 16.9
69 | O=C(CCn1nc(-c2ccccc2)ccc1=O)NCCCN1CCCCCC1 | -73

Row | Structure (SMILES) | hERG current change (%, negative = inhibition) at 10uM [%]
70 | Cc1ccc(NC(=O)c2ccc(Cl)c(S(=O)(=O)N3CCCC3)c2)nc1 | -8.97
71 | Cc1ccc2[nH]c(-c3cccc(N)c3)cc2c1 | 18.4
72 | O=C(NNc1ccc([N+](=O)[O-])cc1)C12CC3CC(CC(C3)C1)C2 | 19.5
73 | COc1ccc(OC)c(S(=O)(=O)Nc2cc3c(cc2N2CCCC2)n(C)c(=O)c(=O)n3C)c1 | -50.7
74 | COc1ccc(C(=O)c2c3ccc([N+](=O)[O-])cc3[n+]([O-])n2CCC[NH3+])cc1.[Cl-] | -47.4
75 | O=C(CCN1CCN(c2ccccc2F)CC1)Nc1ccc(F)cc1 | -18.3
76 | CCN(CCCNC(=O)Cn1ncc2c([nH]c3ccc(C)cc32)c1=O)c1ccccc1 | 19
77 | CCN(c1ccccc1)S(=O)(=O)c1cccc(C(=O)NCC(c2cccs2)N(C)C)c1 (centres unmarked) | -48.6
78 | Cc1cc(NC(=S)N(CCN2CCCCC2)Cc2ccco2)ccc1Cl | -55.3
79 | COc1ccc(NC(=O)C2CCN(C(=O)Nc3ccccc3)CC2)cc1S(=O)(=O)N(C)C | 12.5
80 | CCOC(=O)C1(CCOc2ccccc2)CCN(Cc2cc(OC)c3c(c2)OCO3)CC1 | -72.1
81 | COc1ccc2c(c1)nc(SCC(C)O)n2C (centres unmarked) | 18
82 | CC(Sc1ncc(C(F)(F)F)cc1Cl)C(=O)NC(N)=O (centres unmarked) | 0.58
83 | Cc1ccc(CN2C(=O)S/C(=C\c3ccccc3OCC(=O)O)C2=O)cc1 | 1.61
84 | CN1CCN(c2nc(Nc3ccccc3)nc(N)c2[N+](=O)[O-])CC1 | -40.6
85 | Cc1cccn2c(=O)c(/C=C(\C#N)S(=O)(=O)c3ccc(Cl)cc3)c(N3CCC(C(N)=O)CC3)nc12 | -77.8
86 | COc1ccc(C)c2sc(N(CCCN(C)C)C(=O)c3ccc(S(=O)(=O)N4CCc5ccccc5C4)cc3)nc12.Cl | 9.73
87 | CSc1cccc(NC(=O)Nc2ccccc2C(N)=O)c1 | 15.3
88 | CCOc1ccc2ccccc2c1/C=N\NC(=O)OC | 12.7
89 | C=CCn1c(N2CCN(c3ccc(OC)cc3)CC2)nc2c1c(=O)n(C)c(=O)n2C | -32.1
90 | COc1ccc(CCN(C)C2CCCN(C(=O)c3ccnn3C)C2)cc1OC (centres unmarked) | -21.1
91 | CCN(Cc1ccccc1)Cc1c(F)cccc1F | -0.224
92 | COc1ccc(C(=O)/C(=C/N(C)C)S(=O)(=O)c2ccccc2)cc1 | 10.8
